Reference: the supplement of paper PMC12669032
Values without a mark were called inactive.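 The calls were made as follows: active = AUC reduced over 20% with Padj below 0.05 in at least 2 of 3 replicates; inactive = otherwise.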

What was measured:
Assay in all cases: growth AUC relative to DMSO control (median of replicates) (fraction); higher = more growth (less inhibition), active = hit call of the paper
Conditions in all cases: 20 µM; 24 h
[1] = system: Akkermansia muciniphila
Procedure, shortened: (§1)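 In round-bottom 96-well plates sealed with pierced gas-permeable seals, gut bacterial monocultures in mGAM were grown anaerobically at 37 °C from OD600 0.05 with 20 µM compound (1% DMSO). OD600 readings were taken hourly for 24 h, and the minimum OD was set to 0. Area under the growth curve was then normalised to the plate median of solvent-only wells, or to row and column medians on the industrial chemical plate. The value given is the median of three biological replicates grown on separate days.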

[2] = system: Bacteroides caccae
Procedure, shortened: as §1

[3] = system: Bacteroides clarus
Procedure, shortened: as §1

[4] = system: Bacteroides dorei
Procedure, shortened: as §1

[5] = system: Bacteroides stercoris
Procedure, shortened: as §1

[6] = system: Bacteroides thetaiotaomicron
Procedure, shortened: as §1

[7] = system: Bacteroides uniformis
Procedure, shortened: as §1

[8] = system: Bifidobacterium longum subsp. longum
Procedure, shortened: as §1

[9] = system: Clostridium difficile
Procedure, shortened: as §1

[10] = system: Collinsella aerofaciens
Procedure, shortened: as §1

[11] = system: Coprococcus comes
Procedure, shortened: as §1

[12] = system: Escherichia coli ED1a
Procedure, shortened: as §1

[13] = system: Escherichia coli IAI1
Procedure, shortened: as §1

[14] = system: Eubacterium rectale
Procedure, shortened: as §1

[15] = system: Fusobacterium nucleatum subsp. animalis
Procedure, shortened: as §1

[16] = system: Lactobacillus gasseri
Procedure, shortened: as §1

[17] = system: Lactobacillus paracasei
Procedure, shortened: as §1

[18] = system: Odoribacter splanchnicus
Procedure, shortened: as §1

[19] = system: Parabacteroides distasonis
Procedure, shortened: as §1

[20] = system: Parabacteroides merdae
Procedure, shortened: as §1

SMILES	growth AUC [1]	growth AUC [2]	growth AUC [3]	growth AUC [4]	growth AUC [5]	growth AUC [6]	growth AUC [7]	growth AUC [8]	growth AUC [9]	growth AUC [10]	growth AUC [11]	growth AUC [12]	growth AUC [13]	growth AUC [14]	growth AUC [15]	growth AUC [16]	growth AUC [17]	growth AUC [18]	growth AUC [19]	growth AUC [20]
CCOP(=S)(Oc1cnc(C(C)(C)C)nc1)OC(C)C (stereo not given)	0.912	0.973	0.94	1.02	0.977	1.01	0.974	0.97	1	1.03	0.998	1.01	0.985	0.811	1.02	1.11	0.988	1.07	1.03	0.995
Cc1cc(C2CC2)nc(Nc2ccccc2)n1	0.934	0.979	0.939	0.916	0.756	0.903	0.981	1.04	0.959	0.953	1.04	0.984	0.962	1.05	1.03	0.982	0.969	1.04	1.01	0.894
CC1(C)C(C=C(Cl)Cl)C1C(=O)OC(C#N)c1cccc(Oc2ccccc2)c1 (stereo not given)	1.06	0.942	1.03	1.02	1.24	0.963	1.01	0.926	0.986	0.966	0.945	1.01	0.98	1.05	1.05	0.776	0.951	1.07	0.98	1.02
CNC(=O)CSP(=S)(OC)OC	1.19	1	0.994	0.901	0.954	1.01	1	1.01	0.978	0.974	1.01	0.977	0.959	1.06	0.957	0.911	0.962	0.954	0.9	0.979
CCSC(C)CC1CC(=O)C(/C(CC)=N/OC/C=C/Cl)=C(O)C1 (mixture of isomers)	1.13	1.05	1.03	1.01	1.11	1.01	1.02	1.01	1.04	1.04	1.06	1.03	1.01	1.03	1.1	0.865	1.06	1.02	0.958	1.02
COC(=O)C(C)N(C(=O)Cc1ccccc1)c1c(C)cccc1C (stereo not given)	0.959	0.985	0.957	0.99	0.954	0.956	0.878	1.02	0.977	1.02	0.967	0.995	0.972	0.916	0.917	0.888	0.98	0.96	0.985	0.944
CCC(C)c1cc([N+](=O)[O-])cc([N+](=O)[O-])c1OC(=O)C=C(C)C (stereo not given)	1.15	0.986	0.74 (active)	0.801	0.473 (active)	0.802	0.479 (active)	0.879	0.989	0.956	0.945	0.968	0.973	0.978	0.802	0.762	0.955	0.515 (active)	0.418 (active)	0.902
Nc1ccc(Cl)cc1	1.01	1.03	1.02	1	1.03	1.05	1.02	1.04	1	0.972	1.03	1.02	1	1.05	1.08	0.939	0.955	1.1	1.05	1.02
CC(C)OP(=O)(OC(C)C)SCc1ccccc1	1.12	0.976	0.99	0.981	0.997	0.964	0.968	0.902	0.968	1	1.03	1.01	0.984	1.09	1.01	0.959	1.01	1.05	0.866	0.988
CCOc1cc(OP(=S)(OC)OC)nc(CC)n1	0.924	1.03	1	1.01	1.13	0.994	0.996	1.01	0.997	1.03	0.984	1	1.01	1.04	1.04	0.996	1.05	0.987	0.951	0.979
Oc1c(Br)cc(Br)cc1Br	0.965	0.916	0.917	1.01	1.22	1.01	0.966	0.984	0.982	0.991	1.01	0.945	0.845	1	1.03	1.13	0.919	0.748	0.934	0.991
COP(=S)(OC)Oc1ccc([N+](=O)[O-])c(C)c1	0.998	0.992	0.968	0.984	0.969	0.99	0.97	1.04	0.988	0.952	0.982	0.986	0.979	1.1	0.994	1.01	1.01	0.962	0.89	0.944
CCOC(=O)COc1cc(-c2nn(C)c(OC(F)F)c2Cl)c(F)cc1Cl	0.977	0.974	0.986	0.99	0.965	1.01	1.04	1.03	1.02	1.04	0.979	0.995	0.971	1.13	1.12	0.996	1.01	1	1.02	1
CN(C)C(=O)C(c1ccccc1)c1ccccc1	0.89	1.03	0.963	1.05	0.957	0.992	1.05	0.947	1.03	1.01	0.974	0.98	0.977	1.11	0.975	1	0.887	0.957	1	1
Oc1c(Cl)ccc(Cl)c1Cl	1.04	0.927	0.968	0.954	1.15	0.987	0.981	1.02	1	0.937	0.98	1.02	0.985	0.969	1.05	0.922	1.01	0.915	0.911	0.981
